IMPase Li cell: IMPase inhibition in cells with lithium potentiation | CHO-M1 cells, IP1 TR-FRET (IP-One), carbachol + lithium | Potency, µM (top dose mostly 59.4 µM), for inactives: top-dose activity, negative = IMPase inhibition, usual class: inhibitors | actives 0.35% (n = 210,000);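 further: IP1 builds up when IMPase is blocked and the TR-FRET signal falls; potency means the concentration at half of the fitted maximal effect; plate controls were basal vehicle for no effect and high inhibitor control for full effect; nearly all actives have a fitted effect of over 50% in size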
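Test compounds were applied to CHO-M1 cells previously cultured for 16–30 h at 2000 per well. A small lithium amount accompanied them; after 30 min at 37C, IP1 was quantified by TR-FRET.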
NPSR antag: neuropeptide S receptor (human) antagonism, cAMP | Q6W5P4 | Potency, µM (series often up to 38.3 µM), inactives show at the top dose activity change, negative = inhibition, actives largely listed as inhibitors | actives 1% (n = 220,000) | CHO-NPSR cells, cAMP TR-FRET, antagonist mode; further: potency means the concentration at half of the fitted maximal effect; nearly all actives have a fitted effect of over 50% in size
Target sequence (Q6W5P4 whole entry, looked up): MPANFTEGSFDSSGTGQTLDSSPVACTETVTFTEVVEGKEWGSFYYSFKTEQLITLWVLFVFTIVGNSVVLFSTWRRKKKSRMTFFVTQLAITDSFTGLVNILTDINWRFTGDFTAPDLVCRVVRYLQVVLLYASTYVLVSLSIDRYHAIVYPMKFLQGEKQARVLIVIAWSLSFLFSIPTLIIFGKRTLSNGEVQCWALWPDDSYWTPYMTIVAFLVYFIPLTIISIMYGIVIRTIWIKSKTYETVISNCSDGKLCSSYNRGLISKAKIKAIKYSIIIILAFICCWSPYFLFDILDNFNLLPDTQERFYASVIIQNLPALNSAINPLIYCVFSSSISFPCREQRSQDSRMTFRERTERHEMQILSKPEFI
HPGD inh: HPGD (human) dehydrogenase inhibition; P15428; purified HPGD, NADH fluorescence kinetic, PGE2 substrate; Potency, µM, without a hit: at the top dose activity change, negative = inhibition, hits mostly inhibitors; actives 4.3% (n = 150,000); active means well fitted inhibition curve with a large enough effect, not every such curve was filed as active; inconclusive means small, poorly fitted or top-dose-only effect, or another doubt; inactive means no such curve, though single readings can be large or run the other way; further: potency means the concentration at half of the fitted maximal effect
Target sequence (P15428 whole entry, looked up): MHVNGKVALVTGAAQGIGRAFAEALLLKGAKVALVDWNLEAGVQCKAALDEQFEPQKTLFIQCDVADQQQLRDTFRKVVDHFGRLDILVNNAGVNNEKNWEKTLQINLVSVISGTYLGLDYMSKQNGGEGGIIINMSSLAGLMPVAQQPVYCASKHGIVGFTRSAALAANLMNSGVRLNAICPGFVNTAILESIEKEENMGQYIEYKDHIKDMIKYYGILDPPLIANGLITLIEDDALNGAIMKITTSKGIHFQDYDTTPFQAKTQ
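20 nM HPGD preincubated 15 min at room temperature with compound in 50 mM Tris-HCl pH 8, 0.01% Tween 20. Started with 1 mM NAD+ and 30 uM prostaglandin E2; NADH fluorescence (360/450 nm) read 5 times over 30-s intervals, last minus first.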
ALOX12 inhib: blocks human 12-lipoxygenase activity; Potency, µM (doses to about 57.1 µM), inactives show top-dose activity change, negative = inhibition, hits mostly inhibitors; AID 1452; actives 0.12% (n = 150,000); purified 12-hLO, xylenol orange hydroperoxide absorbance; P18054; further: potency means the concentration at half of the fitted maximal effect; nearly all actives have a fitted effect of over 55% in size
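Lipoxygenase turnover measured by absorbance at 573 and 405 nm after Fe-XO development. Human 12hLO 150 nM, arachidonate 40 uM, pH 7.0 Hepes buffer with detergent; 15 min compound preincubation, 30 min reaction.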
IMPase cell inh: cell-permeable inhibitors of inositol monophosphatase (IMPase). CHO-M1 cells, IP1 accumulation, HTRF TR-FRET ratio. 120,000 tested, under 10 active. inhibition (IP1 accumulation), % at 46.1 µM. P97697; active means well fitted curve in the direction sought with a large enough effect in the signal ratio, not every such curve was filed as active; inconclusive means small, poorly fitted or top-dose-only effect, or a change in a side signal; inactive means no such curve, though single readings can be large or run the other way; the % refers to the signal ratio;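 further: cells stimulated with carbachol in lithium chloride buffer; plate controls were DMSO basal wells for no effect and reference inhibitor wells for full effect; higher means more IMPase inhibition seen as more IP1 and lower FRET ratio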
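CHO-M1, 2000 cells/well, cultured 16–30 h; cpd up to 46 uM; carbachol (50 uM solution, stimulation buffer w/ 50 mM LiCl, pH 7.4), 30 min 37C; IP-One TR-FRET, 10 min RT; Ex 320/Em 665, 620; Hill-fit AC50.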
ALDH1A1 inh: ALDH1A1 (human) enzyme inhibition | Purified ALDH1A1, NADH fluorescence, propionaldehyde substrate | Potency, µM (top dose mostly 75.3 µM), for inactives: at the highest dose activity, negative = inhibition, hits mostly inhibitors | actives 7.3% (n = 220,000); active means well fitted inhibition curve with a large enough effect, not every such curve was filed as active; inconclusive means small, poorly fitted or top-dose-only effect, or another doubt; inactive means no such curve, though single readings can be large or run the other way;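 further: potency means the concentration at half of the fitted maximal effect; plate controls were no enzyme wells and a reference inhibitor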
Numbers without * were called inactive; [ ] = dose if it differs, or a comment. This is a sample that favours compounds with a hit; in the whole collection about 8.9% have one here. Unless noted, the call rests on the fitted dose curve; in most records, active means well fitted curve in the direction sought with a large enough effect; inconclusive means small, poorly fitted or top-dose-only effect, or another doubt; inactive means no such curve, though single readings can be large; an effect the other way counts as inactive or inconclusive. Unless noted, on the % scale 0 is the no-effect control and ±100 the full control effect.

`C/C(CC(=O)NCc1ccco1)=N\NC(=O)Cc1cccc2ccccc12` gave IMPase Li cell 2%[38.3 µM], NPSR antag 0%[46.1 µM], HPGD inh -11%, ALOX12 inhib -4%, IMPase cell inh -1 and ALDH1A1 inh 13µM*.
Screening CCOc1ccc(NC(=O)Nc2cc(OCC(F)(F)F)cc(OCC(F)(F)F)c2)cc1 returned IMPase Li cell 19%, NPSR antag -27%, HPGD inh -15%, ALOX12 inhib 0% and ALDH1A1 inh -3%.
For CCN(CC)c1ccc(S(=O)(=O)Nc2cc(Cl)ccc2Cl)cc1NC(=S)NC(=O)C1CCCC1 the results were IMPase Li cell 8%, NPSR antag -55%, HPGD inh -30%, ALOX12 inhib -23% and ALDH1A1 inh 22µM*.
Cc1ccc(S(=O)(=O)N2CCC(=O)N(CCOC(=O)Nc3ccc(C)c(C)c3)CC2)cc1 was read as IMPase Li cell -1%, NPSR antag -8%, HPGD inh 3%, ALOX12 inhib -3%[0.00818 µM] and ALDH1A1 inh -2%.
COC(=O)COc1nc(C)c2c(c1C#N)CC(C)(C)OC2 was read as IMPase Li cell 29%[38.3 µM], NPSR antag -4%[46.1 µM], HPGD inh -16%, ALOX12 inhib 14%, IMPase cell inh 2 and ALDH1A1 inh inconclusive.
`Cc1ccc(C2OCC3(CO2)COC(c2ccc(C)cc2)OC3)cc1` (stereo unspecified) gave IMPase Li cell -2%, NPSR antag 6%, HPGD inh -8%, ALOX12 inhib 0% and ALDH1A1 inh 2%.
`Cc1ccccc1NC(=O)Cn1cnc2c(oc3nc4c(cc32)COC(C)(C)C4)c1=O` gave IMPase Li cell 1%, NPSR antag 7%, HPGD inh -10%, ALOX12 inhib -1% and ALDH1A1 inh 22µM*.
`Cc1ccccc1N1CCN(C(=S)c2ccc(-c3cccc([N+](=O)[O-])c3)o2)CC1` gave IMPase Li cell 5%, NPSR antag -4% and ALDH1A1 inh 8.9µM*.
`O=C(/C=C/c1ccc(Br)cc1)NC1CCCCCC1` gave IMPase Li cell 18%[38.3 µM], NPSR antag -19%[46.1 µM], HPGD inh -13%, ALOX12 inhib 3%, IMPase cell inh 9 and ALDH1A1 inh 5%.
Screening Cc1ccc2c(c1)c1c3n2CC(=C2C(=O)OC(C)(C)OC2=O)NC3CCC1 (stereo unspecified) returned IMPase Li cell 8%[38.3 µM], NPSR antag -18%[46.1 µM], HPGD inh -17%, ALOX12 inhib -20%, IMPase cell inh -7 and ALDH1A1 inh 10µM*.
`CC1(C)CC(=O)C(C=NCCN2CCN(C3CC(=O)N(c4cccc(Br)c4)C3=O)CC2)=C(O)C1` (stereo unspecified) gave IMPase Li cell -4%, NPSR antag 24% and ALDH1A1 inh 25µM*.
Screening COc1cccc(S(=O)(=O)c2nc(C)c3c(n2)CCC3)c1 returned IMPase Li cell -2%, NPSR antag 1% and ALDH1A1 inh 6.3µM*.
`CCOC(=O)C1=C(C)NC(=S)NC1c1ccco1` (stereo unspecified) gave NPSR antag 10%[7.67 µM].
`CCc1c(C)nc(N)n2c(SCC(=O)N3CCN(c4ccccc4F)CC3)nnc12` gave IMPase Li cell 7%[38.3 µM], NPSR antag 8%[46.1 µM], HPGD inh -9%, ALOX12 inhib -5%, IMPase cell inh 2 and ALDH1A1 inh 6%.
Screening S=c1[nH]nc(CNc2cccc(Cl)c2)o1 returned IMPase Li cell -4%, NPSR antag 2% and ALDH1A1 inh 32µM*.
For Cc1ccc(C2NC(=S)NC3=C2C(=O)CC(C)(C)C3)cc1 (stereo unspecified) the results were IMPase Li cell 4%, NPSR antag -4%, HPGD inh -19%, ALOX12 inhib -3%, IMPase cell inh -6 and ALDH1A1 inh 0.79µM*.
Screening CCCC12CN3CC(C)(CN(C1)C3c1ccc(OC)cc1)C2=O (stereo unspecified) returned IMPase Li cell -3%[38.3 µM], NPSR antag -4%[46.1 µM], HPGD inh -1%, ALOX12 inhib -7%, IMPase cell inh 13 and ALDH1A1 inh inconclusive.
For Cc1ccc(NC2=C/C(=N\S(=O)(=O)c3cccs3)c3ccccc3C2=O)c(C)c1 the results were IMPase Li cell 28%, NPSR antag 4µM*, HPGD inh -12%, ALOX12 inhib -4%, IMPase cell inh 28 and ALDH1A1 inh -15%.
For O=C(CCC(=O)N(CC(=O)NC1CCCC1)Cc1ccc2c(c1)OCO2)Nc1nccs1 the results were IMPase Li cell 12%, NPSR antag -14% and ALDH1A1 inh -7%.
For S=c1[nH]nc(Cc2ccc(Br)cc2)n1/N=C/c1ccc(Cl)cc1 the results were IMPase Li cell 3%, NPSR antag -36% and ALDH1A1 inh 28µM*.
Screening Cc1ccc(C(=O)NC(=S)Nc2ccc(NC(=O)c3cccc(Cl)c3)cc2)cc1 returned IMPase Li cell -13%, NPSR antag 5%, HPGD inh -10%, ALOX12 inhib 2%, IMPase cell inh 0 and ALDH1A1 inh -15%.
`COc1ccccc1C(=O)Nc1ccc2c(c1)OCO2` gave IMPase Li cell -13%[38.3 µM], NPSR antag -13%[46.1 µM], HPGD inh -13%, ALOX12 inhib 3%, IMPase cell inh 11 and ALDH1A1 inh 7%.
For Cc1ccc(C)c(NC(=O)CNS(=O)(=O)c2ccccc2)c1 the results were IMPase Li cell 3%[38.3 µM], NPSR antag 3%[46.1 µM], HPGD inh -4%, ALOX12 inhib -1%, IMPase cell inh -11 and ALDH1A1 inh -1%.
Cc1ccc(-n2c(SCC(=O)Nc3cc(S(=O)(=O)N4CCOCC4)ccc3Cl)nc3ccccc3c2=O)cc1 was read as IMPase Li cell 5%, NPSR antag 4%, HPGD inh -5%, ALOX12 inhib 1% and ALDH1A1 inh 5%.
For CN(C)CCNC(=O)c1cc(Br)ccc1Cl the results were IMPase Li cell 13%[38.3 µM], NPSR antag 1%[46.1 µM], HPGD inh -4%, ALOX12 inhib 1%, IMPase cell inh 4 and ALDH1A1 inh 8%.
C=CCNc1nc(Nc2ccc([N+](=O)[O-])cc2)nc(N2CCCC2)n1 was read as IMPase Li cell 9%, NPSR antag -55% and ALDH1A1 inh 32µM*.
`CCO[C@@H]1OC(C(N)=O)=C[C@H](C2CCCCC2)[C@H]1CCCO` gave NPSR antag 5%.
For O=C(NCc1ccccc1C(F)(F)F)C12CN(Cc3ccccc3)CC1C(c1ccc([N+](=O)[O-])cc1)=NO2 (stereo unspecified) the results were IMPase Li cell -1%, NPSR antag -30%[46.1 µM], HPGD inh -17%, ALOX12 inhib 0%, IMPase cell inh 2 and ALDH1A1 inh 25µM*.

Source: PubChem BioAssay (National Center for Advancing Translational Sciences (NCATS))
